Measurements published in PubChem BioAssay AID1745847 (National Center for Advancing Translational Sciences (NCATS), 2022).
Among all 2,100 compounds or so, about 670 (32%) were called active. About 50% were inconclusive and are not listed. The list shows a part of the results. Unmarked numbers belong to inactive results. Calls follow the shape of the dose curve; as a rule, active = well fitted inhibition curve with a large enough effect; inconclusive = small, poorly fitted or top-dose-only effect; inactive = no such curve, though single readings can be large or run the other way.

experiment: CMV-Luciferase Counterscreen for Inhibitors of ATXN expression; conditions: HEK-293 CMV-luciferase reporter, luminescence, 24 h; series mostly up to 57.5 µM; activity change, negative = inhibition: at the top concentration; also: nearly all actives have a fitted effect of over 55% in size
% is scaled to controls: 0 for no effect and ±100 for the full control effect; potency is read from the fitted curve at half-maximal effect.

Structure (SMILES)	activity change, negative = inhibition	Potency
Cc1ccn2c(Nc3ccccc3C)c(-c3ccccn3)nc2c1		5.01 µM (active)
CCOc1ccc(/C=C/[N+](=O)[O-])c2ccccc12		15.8 µM (active)
CSc1nc(-c2ccc(Cl)cc2)nc(N)c1C#N	-7.46% [at 11.4 µM]	
CNc1ccc(Br)cc(C(=O)/C=C/c2ccc3c(c2)OCO3)c1=O	-5.4% [at 11.4 µM]	
O=c1c2c(-c3ccccc3)csc2nc2c3ccccc3c(NCCN3CCOCC3)nn12	-12% [at 11.4 µM]	
COc1cccc2c1C1COC3C4CC(C(=O)O)C(C(C2)N13)N4C (stereo not given)		12.6 µM (active)
Cc1cc(Br)c(OCc2ccc(C(=O)N/N=C3\CC4CC=CC34)cc2)c(Br)c1 (stereo not given)		28.2 µM (active)
O=C(N/N=C/c1ccc(O)cc1O)c1ccc(CN2C(=O)c3cccc4cccc2c34)cc1		1.78 µM (active)
COc1cc(-c2cc3nc(NCc4cccc(Cl)c4)ccn3n2)cc(OC)c1OC		3.55 µM (active)
C(=N\NC(=Nc1ccccc1)c1ccccn1)/c1ccccn1	-1.1%	
Cc1ccc(/C=N/NC(=O)C2=NNC(c3ccccc3)(c3ccccc3)C2)c(O)c1		3.16 µM (active)
O=C(NN=Cc1ccc(O)cc1O)c1ccccc1NS(=O)(=O)c1cccs1		3.16 µM (active)
Cc1cccc(OCC(=O)Nc2ccc3c(c2)nc(CCN2CCN(c4ccccn4)CC2)n3C)c1		14.1 µM (active)
Cc1ccc(-c2cc(C(=O)NCCCN3CCOCC3)no2)cc1		8.91 µM (active)
CC1(C)Cc2c(c(-c3ccco3)nc3sc4c(NCCN5CCOCC5)ncnc4c23)CO1	7.14%	
CCC(CC)C(=O)c1c[nH]c(C(=O)NCc2ccccn2)c1	5.87%	
Cn1c(=O)c(C#N)c(-c2ccc(F)cc2)c2cc(C(=O)c3cc(Cl)cc(Cl)c3O)cnc21		3.55 µM (active)
O=C(N/N=C/c1cc(Br)ccc1OC(=O)c1ccc(Br)cc1)c1ccncc1		3.98 µM (active)
Cc1ccc(-c2nc3ccc(Cl)cn3c2CC(C)(C)C)cc1	-2.84% [at 11.4 µM]	
COc1ccccc1CNc1nc(NCc2ccc(NC(C)=O)cc2)c2sccc2n1	-22.7% [at 11.4 µM]	
O=[N+]([O-])c1ccc(NC(c2ccccc2)c2ccc3cccnc3c2O)cc1 (stereo not given)		2.51 µM (active)
CN(Cc1ccccc1)C(=O)c1ccc(NC(=O)C2CCN(C(=O)OC(C)(C)C)CC2)cc1		7.08 µM (active)

Structure (SMILES)	activity change, negative = inhibition	Potency
O=C(NCCc1csc(-c2cccnc2)n1)c1cccc(Cl)c1	-26.6%	
Cc1nc(C(F)(F)F)c(C(=O)N/N=C(\N)c2ccccn2)s1		10 µM (active)
O=c1[nH]c(CN2CCN(c3ncccn3)CC2)nc2c(Br)cc(Br)cc12	-16.4% [at 11.4 µM]	
CCN(CC)S(=O)(=O)c1ccc(N/N=C/c2ccc(O)cc2O)nc1		1.26 µM (active)
CCN1CCN(C(=S)c2ccc(-c3ccccc3)cc2)CC1		2 µM (active)
Cc1ccc2nc(N(CCCN(C)C)C(=O)c3ccc(S(=O)(=O)N4CCCCCC4)cc3)sc2c1	-18.5% [at 11.4 µM]	
CCn1c2ccccc2c2cc(/C=N/NC(=O)c3ccncc3)ccc21		2.82 µM (active)
CN(C)CCCNC(=O)/C=C/c1ccc(OCc2c(F)cccc2Cl)cc1	-21.7%	
Nc1c(C(=O)NCc2ccccc2)c2nc3ccccc3nc2n1-c1ccc2c(c1)OCO2	26.3% [at 11.4 µM]	
N#Cc1ccccc1NC(=O)C1SC(=Nc2ccccc2)C(C(=O)Nc2ccc(Cl)cc2)=C1N (stereo not given)	-20.6% [at 11.4 µM]	
Cc1cc(C)c2nc(N3CCCC(C(=O)N4CCN(c5ncccn5)CC4)C3)sc2c1 (stereo not given)		3.55 µM (active)
CC(=O)Oc1c(Br)cc(N(C(C)=O)S(=O)(=O)c2ccccc2)c2ccccc12		15.8 µM (active)
CN(C)CCNC(=O)c1cccc2nc3cccc(F)c3nc12		10 µM (active)
CC(=O)NC(c1ccco1)c1cc(Cl)c2cccnc2c1O (stereo not given)		7.94 µM (active)
CN(C)c1ccc(NC(=O)Nc2nc(C(N)C3CCCCC3)cs2)cc1 (stereo not given)	-22.2%	
O=C(COc1nsnc1N1CCOCC1)N/N=C/c1ccccc1O		11.2 µM (active)
O=C(NCc1ccccc1)c1ccc(C(=O)N(C2CCCCC2)C2CCCCC2)cc1		31.6 µM (active)
COc1ccc(N2CCN(C(=O)c3cc4c(C)nc5ccccc5c4o3)CC2)cc1		22.4 µM (active)
Cc1cc(C2=NNC(=NC3CC3)SC2)c(C)n1-c1ccccc1F		0.631 µM (active)
N=c1c2c(n(Cc3cccc(Cl)c3)c3c1CCC3)CCCC2		3.16 µM (active)
Cc1ccc(C(=O)N/C(=C/c2ccc(-c3ccc([N+](=O)[O-])cc3)o2)C(=O)NCCCN(C)C)cc1	-11.5%	
Cc1cc(N2CCN(Cc3nc(-c4ccc(Cl)cc4)oc3C)CC2)cc(C)n1		25.1 µM (active)

Structure (SMILES)	activity change, negative = inhibition	Potency
O=S(=O)(c1ccc2c(c1)OCCO2)N1CCC(c2nc3ccc(Cl)cc3[nH]2)CC1		3.98 µM (active)
CC(=O)N1c2ccc(S(=O)(=O)N3CCC(C(=O)N4CCN(c5ccc(Cl)cc5)CC4)CC3)cc2CC1C (stereo not given)		7.94 µM (active)
O=C(Nc1nc(NC(=O)c2ccco2)n(-c2ccccc2)n1)c1ccccc1		6.31 µM (active)
CCn1c2ccccc2c2cc(C3C(C#N)=C(N)Oc4n[nH]c(COC)c43)ccc21 (stereo not given)		2.82 µM (active)
Cc1ccsc1/C=C/C1=Cc2c(sc(NC(=O)CSc3n[nH]c(N)n3)c2C#N)C(C)(C)C1	-26.7%	
CCn1c(C)nc2cc(C(=O)N/N=C/c3cccc(OC)c3O)ccc21		2.51 µM (active)
O=C(Nc1ccc(Oc2ccc(NC(=O)Nc3ccc([N+](=O)[O-])cc3)cc2)cc1)Nc1ccc([N+](=O)[O-])cc1		2.82 µM (active)
CCCCC(=O)NC(c1ccccc1OC)c1ccc2cccnc2c1O (stereo not given)		2.82 µM (active)
COc1ccc(C(=O)NCC(=O)N/N=C/c2ccc([N+](=O)[O-])s2)cc1OC		12.6 µM (active)
CCCOCc1ccc(O)c2ncccc12		20 µM (active)
O=C(c1ccoc1)N1CCN(c2cc(-c3cccnc3)nc3cc(-c4cccc(Cl)c4)nn23)CC1		28.2 µM (active)
CCOC(=O)c1c(NC(=O)COC(=O)CNC(=O)c2ccco2)sc(C)c1C	24.5% [at 11.4 µM]	
Cc1cccc(N=C2NN=C(c3c(C)[nH]c4ccccc34)CS2)c1		12.6 µM (active)
N#CC1=C(N)N2C(=C(C#N)C1c1cccc(Br)c1)Nc1ccccc12 (stereo not given)		3.55 µM (active)
CSCC[C@H](NC(=O)OC(C)(C)C)C(=O)N/N=C/c1cccc2cccnc12	-26.9%	
COc1cccc(C(=O)c2sc(NC(C)C)nc2N)c1	267% [at 11.4 µM]	
Cc1ccnc(NC(=O)CCCc2c[nH]c3ccccc23)c1	484% [at 11.4 µM]	
COc1ccc(-c2csc(NC(=O)c3ccc(OCC(=O)N4CCOCC4)c(OC)c3)n2)cc1OC		14.1 µM (active)
CCc1cc[n+](C2=C([O-])c3ccccc3C(=O)/C2=N\S(=O)(=O)c2cccs2)cc1		20 µM (active)
COC(=O)c1cc(NC(=O)c2cc(-c3ccc(C(F)(F)F)cc3)oc2C(F)(F)F)ccc1N1CCOCC1		22.4 µM (active)
NNC(=O)/C(=N/Nc1ccccc1)S(=O)(=O)c1ccc(Cl)cc1		3.55 µM (active)
O=C(NN=Cc1c(O)ccc2ccccc12)c1ccc2c(c1)OCO2		2.24 µM (active)

Structure (SMILES)	activity change, negative = inhibition	Potency
COC(=O)c1ccc(C(=O)Nc2cc(Cl)ccc2Cl)cc1NC(=O)c1ccc(N(C)C)cc1	-1.02% [at 11.4 µM]	
O=C(CNC(=O)c1ccc(F)cc1)N/N=C/c1cc(Br)ccc1OC(=O)/C=C/c1ccco1		8.91 µM (active)
Cc1cc(NC(c2cccnc2)c2ccc3cccnc3c2O)no1 (stereo not given)		3.98 µM (active)
COc1ccc(/C=N/Nc2cc(N3CCCC3)nc(N3CCCC3)n2)cc1	-17.8% [at 11.4 µM]	
CCC1=C(CC2NCCc3ccccc32)CC2c3cc(OC)c(OC)cc3CCN2C1 (stereo not given)		14.1 µM (active)
Cc1cc(C)cc(NS(=O)(=O)c2ccc3c(c2)c(=O)n(C)c(=O)n3C)c1		11.2 µM (active)
COc1cc(C(=O)O/N=C(\N)Cc2ccc([N+](=O)[O-])cc2)cc(OC)c1OC	-6.35% [at 11.4 µM]	
Cc1cc(=O)[nH]c(N=N/C(=N/Nc2ccccc2C)c2ccccc2)n1		1.58 µM (active)
Cc1ccc(Cc2cnc(NC(=O)/C(C#N)=C/c3ccc(-c4cccc([N+](=O)[O-])c4)o3)s2)cc1	-24.2%	
CCOC(=O)COc1ccc(Br)cc1/C=C/c1[nH]c(=O)[nH]c(=O)c1[N+](=O)[O-]	3.24% [at 11.4 µM]	
Cc1ccc2nc(NC(=O)/C=C/c3ccc4c(c3)OCO4)sc2c1	0.553%	
Cc1ccnc(NC(=S)N2CCN(c3cccc(C(F)(F)F)c3)CC2)c1	410%	
O=C(NN=Cc1ccccc1O)c1cccc([N+](=O)[O-])c1		3.98 µM (active)
Cc1ccc(C(=O)N(C)CC(=O)Nc2ccc(Cl)c(C(F)(F)F)c2)cc1S(=O)(=O)N1CCCCC1		25.1 µM (active)
O=C(Nc1ccc(F)cc1)Nc1cc(OCC(F)(F)F)cc(OCC(F)(F)F)c1		3.98 µM (active)
CCCNC(=O)c1ccc2c(=O)c(O)c(-c3cccc(Br)c3)[nH]c2c1		20 µM (active)
CN(C)CCCN(C(=O)c1ccc(S(=O)(=O)N2CCCCCC2)cc1)c1nc2ccc(Br)cc2s1	-16.1% [at 11.4 µM]	
COC1=CC(=O)C=C(OC)C1(O)CC(C)=O	-10%	
CCOC(=O)c1ccc(N=c2sc(C(=O)OC)cc(=O)n2-c2ccc(C(=O)OCC)cc2)cc1	-3.07% [at 11.4 µM]	
